Screens as filed in PubChem BioAssay.
Compounds with a hit are over-represented: about 2.4% of the library has one in this group of screens.
D2 PAM-1: human D2 receptor positive allosteric modulation. P14416. AID 624464. DiscoveRx D2 beta-arrestin cells, luminescence, 90 min; 100% = 57 uM dopamine signal. potentiation, % (no concentration beside the values). 0.23% of 360,000 active; in the data active = potentiation above about 50%; inconclusive = mostly about 30% to 49%
Target sequence (P14416 whole entry, looked up): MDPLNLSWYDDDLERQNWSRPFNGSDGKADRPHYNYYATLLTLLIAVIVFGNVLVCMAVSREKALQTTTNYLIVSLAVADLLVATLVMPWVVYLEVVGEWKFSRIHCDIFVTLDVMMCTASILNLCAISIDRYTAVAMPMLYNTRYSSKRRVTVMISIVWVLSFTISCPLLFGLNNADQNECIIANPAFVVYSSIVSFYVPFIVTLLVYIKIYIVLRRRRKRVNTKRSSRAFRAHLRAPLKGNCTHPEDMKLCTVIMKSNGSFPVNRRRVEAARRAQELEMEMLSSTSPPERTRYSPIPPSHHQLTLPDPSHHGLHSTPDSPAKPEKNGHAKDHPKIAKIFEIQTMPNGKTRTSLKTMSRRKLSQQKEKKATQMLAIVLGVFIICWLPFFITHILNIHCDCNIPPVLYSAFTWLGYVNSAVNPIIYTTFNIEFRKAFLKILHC
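PathHunter beta-arrestin assay in DiscoveRx D2 cells. Compounds were added with an EC20 of dopamine (50 nM final) for 90 min at 37 deg C. Luminescence was read 1 h after detection reagent, with 57 uM dopamine as the EC100 control.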
D2 antagonist: D2 dopamine receptor (human) antagonism; P14416; HEK293 TREx D2 cells, calcium flux, dopamine EC80; inhibition, % at 10 µM; 2% of 340,000 active; in the data active = inhibition above about 30%; inactive = below that, where a call was filed; note: 0% is about no effect
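Calcium mobilization kinetics were recorded at 1 s intervals in tetracycline-induced HEK293 T-REx D2 cells, first for 180 s after compound addition and then 180 s after EC80 dopamine.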
D2 PAM-2: D2 dopamine receptor (human) potentiation; HEK293 T-REx D2, calcium flux, EC20 dopamine potentiation; potentiation, % at 10 µM; 0.34% of 340,000 active; AID 485347;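 active = potentiation over 3 SD above the plate norm, cut at about 30% in these data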; note: 0% is about no effect
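Potentiation of an EC20 dopamine calcium response is measured in a force-coupled, tetracycline-inducible Hek293 Trex D2 line. Compound-only kinetic reads over 180 s flag agonists before dopamine addition.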
D2 ag-1: agonists of human D2 dopamine receptor. P14416. activation, % at 2 µM. HEK293 T-REx D2 cells, calcium flux agonist mode. 0.53% of 340,000 active;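 active = activation over 3 SD above normal in the single-dose calcium agonist read, cut at about 30% in these data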; note: 0% is about no effect
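In this primary screen, compounds producing a positive calcium signal within 180 s of addition to tetracycline-induced, force-coupled HEK293 Trex D2 cells are flagged; cells are dye-loaded with a no-wash calcium kit beforehand.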
D2 ag-2: human D2 receptor agonism in beta-arrestin assay. AID 624465. 0.084% of 360,000 active. DiscoveRx PathHunter D2 beta-arrestin, luminescence, 90 min; 100% = 57 uM dopamine signal. activation, % (no concentration beside the values); in the data active = activation above about 40%; inconclusive = between about 15% and that limit
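DiscoveRx PathHunter D2 beta-arrestin cells (2,100/well) attached overnight, then compound-stimulated 90 min at 37 C in HBSS/10 mM HEPES/0.1% Tween-20 buffer; beta-galactosidase complementation read by luminescence after 1 h at ambient temperature. Dopamine 57 uM final (EC100) as control.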
* = called active by the depositor.

For COc1ccccc1NC(=O)Cn1c(=O)n(-c2ccc(C)cc2)c(=O)c2c1cnn2C the results were D2 PAM-2 -2 and D2 ag-1 0.
For CCOC(=O)C1CCN(C(=O)Cn2nc(CC)n3c(cc4sccc43)c2=O)CC1 the results were D2 PAM-2 -5.
CSCC(C)N1CCC(n2nccc2NC(=O)c2ccc3c(c2)OCO3)CC1 (stereo unspecified) was read as D2 PAM-1 -4, D2 antagonist 58*, D2 PAM-2 -1, D2 ag-1 0 and D2 ag-2 -3.
Cc1ccc(NC(=O)c2nc[nH]c2C(=O)N2CCc3ccccc3C2)cc1 was read as D2 PAM-1 -21, D2 antagonist 63*, D2 PAM-2 -25, D2 ag-1 0 and D2 ag-2 -3.
CCOc1ccc(N2C(=O)S/C(=C\c3ccc(O)c(OC)c3)C2=O)cc1 was read as D2 PAM-1 -14, D2 antagonist -16, D2 PAM-2 15, D2 ag-1 3 and D2 ag-2 -6.
For c1ccc(-c2nc3nonc3nc2-c2ccccc2)cc1 the results were D2 PAM-1 74*, D2 antagonist 41*, D2 PAM-2 12, D2 ag-1 1 and D2 ag-2 inconclusive.
Screening COC(=O)C(Cc1ccccc1)NC(=O)CCC(=O)NC(C)CCc1ccccc1 (stereo unspecified) returned D2 PAM-1 -2, D2 antagonist 0, D2 PAM-2 -6, D2 ag-1 0 and D2 ag-2 -2.
Screening COc1ccc(S(=O)(=O)NCC2CCC(C(=O)NCCCN3CCCC3=O)CC2)cc1 (stereo unspecified) returned D2 PAM-1 -7, D2 antagonist 32*, D2 PAM-2 15, D2 ag-1 0 and D2 ag-2 -4.
CCOC(=O)c1ccc(NC(=O)c2nc[nH]c2C(=O)N2CCc3ccccc3C2)cc1 was read as D2 PAM-1 -9, D2 antagonist 5, D2 PAM-2 -13, D2 ag-1 1 and D2 ag-2 -4.
Screening CCCCN(CCCC)CCNC(=O)c1cc(=O)[nH]c2ccc(S(=O)(=O)N3CCCCCC3)cc12 returned D2 PAM-2 -7 and D2 ag-1 -1.
CCCCOc1ccc(S(=O)(=O)Nc2cccc(-c3ccc(N4CCOCC4)nn3)c2)cc1 was read as D2 PAM-2 11.
For O=C(O)C1=C[C@@H](c2ccc3c(c2)OCO3)C[C@@H](OCc2ccc(CO)cc2)O1 the results were D2 PAM-1 -36, D2 antagonist -8, D2 PAM-2 12, D2 ag-1 0 and D2 ag-2 1.
`Cc1ccc(OCC(=O)Nc2cccc(C(=O)OCc3cc(=O)n4nc(C)sc4n3)c2)cc1` gave D2 PAM-2 2 and D2 ag-1 -1.
For COc1ccc(CNC(=O)c2oc3c(c2C)-c2nn(Cc4ccccc4Cl)cc2CC3)cc1 the results were D2 PAM-2 -3 and D2 ag-1 1.
CCOc1cc(CN2CCN(c3cccc(C(F)(F)F)c3)CC2)ccc1OC was read as D2 PAM-1 -18, D2 antagonist 28, D2 PAM-2 -26, D2 ag-1 -2 and D2 ag-2 3.
`COc1ccc(NC(=O)c2cnc(SC)nc2C)c(OC)c1` gave D2 PAM-1 0, D2 antagonist 38*, D2 PAM-2 19, D2 ag-1 1 and D2 ag-2 -1.
O=C(CCN1CCc2ccccc2C1)Nc1cccc(F)c1 was read as D2 PAM-1 -27, D2 antagonist 60*, D2 ag-1 3 and D2 ag-2 -4.
Screening CC(C)(C)c1nc2c(C#N)c(-c3ccc(Cl)cc3)ccn2n1 returned D2 PAM-1 68*, D2 antagonist -26, D2 PAM-2 0, D2 ag-1 1 and D2 ag-2 inconclusive.
O=C1CC(c2nnc(Cc3ccc(F)cc3)o2)CN1c1ccccc1 (stereo unspecified) was read as D2 PAM-2 11 and D2 ag-1 1.
`COc1ccc(OC)c(N2C(=O)CC(Cc3cc(C)cc(C)c3)C2=O)c1` (stereo unspecified) gave D2 PAM-1 10, D2 antagonist 10, D2 PAM-2 30*, D2 ag-1 0 and D2 ag-2 -1.
Screening CCOc1ccccc1N(CC)C(=O)c1cc2c(=O)[nH]c3ccc(C)cc3c2s1 returned D2 PAM-2 -1 and D2 ag-1 0.
For COc1ccc(Cl)cc1NC(=O)c1c(NCc2cccnc2)sc2c1CCC(C)C2 (stereo unspecified) the results were D2 PAM-2 13.
`CCSc1nnc(NC(=O)c2c(-c3ccccc3Cl)noc2C)s1` gave D2 PAM-1 23, D2 antagonist 109*, D2 PAM-2 15, D2 ag-1 1 and D2 ag-2 -3.
O=C(CCN1CCN(S(=O)(=O)c2ccc(F)cc2)CC1)Nc1ccccc1F was read as D2 PAM-1 -9, D2 antagonist -18, D2 PAM-2 7, D2 ag-1 0 and D2 ag-2 -1.
`Cc1ccc(N2CCN(CCCCN3C(=O)C4CCCN4C3=O)CC2)cc1` (stereo unspecified) gave D2 PAM-1 -24, D2 PAM-2 -28 and D2 ag-2 -1.
For O=C1/C(=C/c2cccc3ccccc23)CCCc2ccccc21 the results were D2 PAM-1 -8, D2 antagonist 11, D2 PAM-2 59*, D2 ag-1 0 and D2 ag-2 -6.
`Cc1cc(NC(=O)c2ccccc2)ncc1NC(=O)c1cccs1` gave D2 PAM-1 -3, D2 antagonist 36*, D2 PAM-2 1, D2 ag-1 -1 and D2 ag-2 2.
Screening CCC(=O)N1CCc2cc(S(=O)(=O)NCCC(=O)N3CCN(c4ccccc4)CC3)ccc21 returned D2 PAM-1 -4, D2 antagonist 34*, D2 PAM-2 -4, D2 ag-1 5 and D2 ag-2 8.
For Cc1ccc2[nH]c(C)c(/C=N/Nc3nc4ccccc4s3)c2c1 the results were D2 PAM-1 58*, D2 antagonist -1, D2 PAM-2 -7, D2 ag-1 1 and D2 ag-2 6.
For CCN(CC)S(=O)(=O)c1cccc(NC(=O)COC(=O)c2cc(=O)c3ccccc3o2)c1 the results were D2 PAM-1 -14, D2 antagonist -5, D2 PAM-2 31*, D2 ag-1 1 and D2 ag-2 -1.
Screening Cn1c(=O)c2[nH]c(-c3ccccc3Cl)c(O)c2n(C)c1=O returned D2 PAM-1 25 and D2 ag-2 4.
